Experimental data from PubChem BioAssay (NCI).
The panel holds about 83,000 compounds, 20% with a hit somewhere; the sample as a whole holds those more often.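 Assay: single dose, 48 h. Readout: percent growth (0 = no net growth; negative = cell death). Active: <10.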 Values without a mark were called inactive. Calls of active or inactive are those of the source.

System: HL-60(TB) leukemia
Assay: NCI-60 one-dose screen, 48 h (100 = growth as untreated, 0 = no growth, -100 = all killed)
Conditions: 10 µM unless noted

Structure (SMILES) | growth
C=C1C(=O)O[C@H]2[C@H]1CC/C(CNC(=O)/C1=C/CC[C@@]3(C)O[C@H]3[C@H]3OC(=O)C(=C)[C@@H]3CC1)=C\CC[C@@]1(C)O[C@@H]21 | 57.4%
O=C(/C=C/c1cccnc1)NCCCCC1CCCN(C(=O)c2ccccc2)C1 (stereo not drawn) | 63.6%
O=C(COc1cccc(/C=C2\CSc3ccccc3C2=O)c1)c1ccc(Cl)cc1 | -48% (active)
COc1ccc2nc(Cl)c(Cn3nnc(Cc4ccccc4)n3)cc2c1 | 56.6%
CCCCn1c(=O)c(-c2cc(-c3ccc(Cl)cc3)nc(-c3ccc(Cl)cc3)c2)cc2cc(C)ccc21 | 100%
COc1ccc2c(c1)C(=O)c1c-2c(OCCCN(C)C)nc2cc(Br)ccc12 | 98.4%
O=c1nc(NO)[nH]c(=O)n1Cc1ccccc1 | 105%
COC(=O)[C@@H]1[C@H](O)[C@H](C)[C@H](O)[C@H](C)/C=C\C=C(C)C(=O)Nc2c(C)c(OC(C)=O)c3c(c2O)C(=O)C(C)=C2OCOC(=C23)C(C)=C[C@@](C)(O)[C@H](O)[C@@H](C)[C@H]1OC(C)=O | 119%
COc1ccc(-c2cc(C(=O)Nc3ccc(C)cc3)nc3[nH]c(=O)sc23)cc1 | 51.8%
O=C1NC(=O)/C(=C/C=C/c2ccccc2)S1 | -29.3% (active)
O=C(N/N=C/c1c(Cl)cccc1Cl)c1ccccc1Nc1ccnc(C(F)(F)F)c1 | 96.5%
CNC1(C#N)CCN(Cc2ccccc2)CC1 | 168%
O=C(Cc1ccc([N+](=O)[O-])cc1)Oc1ccccc1 | 105%
